High-throughput results as filed in PubChem.
aSyn UTR act: Activators working through SNCA 5'UTR binding (MLPCN); alpha-synuclein 5'UTR reporter, activators screen; activity score, % (tested at 7.5 µM), hits read low; 300,000 compounds, 7.1% hits; AID 1814; in the data active = activity score below about -60%
Each line names hits and unclear results; the compound was inactive in the other large screens. Not all results are given here.

O=C(NC(=S)NCCc1ccccc1)c1ccco1	aSyn UTR act -80
O=C(NC1CCCCC1)C(=S)NCCc1ccccc1	aSyn UTR act -62
Cc1cccc2c1-c1sc(C(=O)NCCCN3CCCC(C)C3)cc1CO2 (stereo not given)	none
Cc1ccccc1NC(=O)n1ncc2cc(Cl)ccc21	aSyn UTR act -98
COc1ccccc1OCCNC(=O)c1ccc2c(c1)CCC2	aSyn UTR act -138
Cc1cccc(C(=O)c2c(N)sc3c2CCC(C)C3)c1 (stereo not given)	aSyn UTR act -85.3
C=C1C(=O)O[C@@H]2[C@H]1[C@@H](OC(=O)/C(C)=C/C)C/C(C)=C\C(=O)/C=C(\C)[C@@H]2O	aSyn UTR act -311
CC(/C=N/NC(=O)c1ccc2nc(C)[nH]c2c1)=C\c1ccccc1	aSyn UTR act -67
COc1ccccc1OCCNC(=O)c1ccc2c(c1)OCCO2	aSyn UTR act -68
C/C(=N\OC(=O)c1ccc(F)cc1)c1sc(-c2ccc(Cl)cc2)nc1C	aSyn UTR act -211
Cc1ccc(/C=C/C(=O)NCCc2ccccc2)o1	aSyn UTR act -99
O=C(Nc1ccc2c(c1)CCC2)c1cnccn1	aSyn UTR act -175.4
Cc1ccnc(NC(=S)NC(=O)c2ccco2)c1	aSyn UTR act -140.5
CCC(=O)Nc1cc(C(=O)OCC(=O)c2ccccc2Cl)ccc1C	aSyn UTR act -167.7
CC(=O)c1c(C)[nH]c(C(=O)CSc2nnc(C)s2)c1C	aSyn UTR act -110
COC(=O)c1sccc1NC(=O)c1ccc(C(C)C)cc1	aSyn UTR act -86.5
Nn1c(-c2cccs2)nc2sc3c(c2c1=O)CCCC3	aSyn UTR act -149
CN(C)c1ccc(N=Nc2cccc(F)c2)cc1	aSyn UTR act -106.5
CN1CCN(/N=C/c2cccc(Cl)c2Cl)CC1	aSyn UTR act -72
Cc1onc(-c2ccccc2)c1C(=O)NC(=S)NNC(=O)c1ccccc1O	none
Cc1csc(NC(=O)c2sccc2C)n1	aSyn UTR act -68
COc1cc(/C=C2\SC(=S)N(CCC(=O)NC3CCCC3)C2=O)cc(OC)c1OC	aSyn UTR act -70.6
Cc1ccccc1N(CC(=O)NC1CCCC1)C(=O)c1csnn1	aSyn UTR act -146.0
Cc1ccnc(NC(=O)CCc2c[nH]c3ccccc23)c1	aSyn UTR act -71.5
Cc1cccc(Nc2nnc(SCC(=O)Nc3ccccc3[N+](=O)[O-])s2)c1C	aSyn UTR act -90.5
Cc1ccc(C(=O)CSc2ccccn2)cc1	aSyn UTR act -191
N#Cc1c(NC(=O)C2CC2)sc2c1CCCCC2	aSyn UTR act -119
Cc1ccc(N/N=C2\CS(=O)(=O)N(C)c3ccsc32)cc1	aSyn UTR act -149.3
CCC(=O)NC(=S)Nc1ccc(-c2nc3ccc(C)cc3s2)cc1	aSyn UTR act -238
O=C(Nc1ccc2c(c1)OCCO2)c1cccc(Cl)c1Cl	aSyn UTR act -140
COC(=O)/C(=C1/Oc2ccc(C(C)(C)C)cc2S1)C(F)(F)F	aSyn UTR act -224
Fc1ccc(NC(=S)Nc2nccs2)cc1	aSyn UTR act -128
COc1ccc(-n2ncc3c(NCc4cccs4)ncnc32)cc1	aSyn UTR act -171
Cc1cc(=O)[nH]c(N/N=C/c2ccc(Br)s2)n1	aSyn UTR act -119
Cc1ccc(/C=C/C(=O)Nc2ccccc2C(N)=O)cc1	aSyn UTR act -86
CCCOc1ccc(/C=N/NC(=S)Nc2ccccc2[N+](=O)[O-])c(O)c1	none
Cc1ccc(-c2nc(NCC3CCCO3)sc2C)cc1 (stereo not given)	aSyn UTR act -93.7
O=C(Nc1nc2ccccc2s1)c1ccccc1[N+](=O)[O-]	aSyn UTR act -153
COc1cccc(Nc2nc(-c3cccnc3)cs2)c1	aSyn UTR act -173
O=C(COc1ccccc1F)N/N=C1\CCCc2ccccc21	aSyn UTR act -162
CC(=O)c1cccc(OCc2cc(C(=O)N(C)Cc3cnccn3)no2)c1	aSyn UTR act -85
CCOC(=O)C1CCCN(C(=O)CSCc2ccccc2)C1 (stereo not given)	aSyn UTR act -112
O=C(c1cc(-c2ccc3c(c2)OCO3)on1)N1CCCCC1	none
Cc1ccc(N2C(=O)NC3(CCCCC3)C2=O)cc1	aSyn UTR act -64
COc1ccc(-c2csc(NC(=O)CSc3nc(SC)ns3)n2)cc1	aSyn UTR act -102.1
CCOc1ccc(C(=O)Nc2nc(C)c(C(=O)OC)s2)cc1	aSyn UTR act -97
O=C(Nc1ccc(N2CCN(C(=O)c3ccccc3)CC2)cc1)c1ccc(Br)o1	aSyn UTR act -69.4
c1ccc(-c2csc(NNC3=NCCCCC3)n2)cc1	aSyn UTR act -72.4
O=C(CSc1nnc(-c2ccc(O)cc2)o1)N1CCOCC1	aSyn UTR act -77
COc1ccc(NC(=O)NC(=O)c2ccccc2)cc1	aSyn UTR act -221
COc1ccc(C(=O)Nc2cc3c(oc2=O)CCCC3=O)cc1	aSyn UTR act -69
c1ccc(CCn2nnc3ccccc32)cc1	aSyn UTR act -138
Cc1cc(=O)oc2cc(NC(=O)c3cccc(S(=O)(=O)N(C)C)c3)ccc12	aSyn UTR act -112
CN(C)c1ccc(-c2nnc(-c3ccc(S(=O)(=O)C(F)F)cc3)o2)cc1	aSyn UTR act -63
c1ccc(-c2nc(C3CCCCC3)no2)cc1	aSyn UTR act -204
COc1ccc(N2CCCC2)c(NC(=O)c2ccc([N+](=O)[O-])o2)c1	aSyn UTR act -70
S=C(c1ccc(-c2ccccc2Cl)o1)N1CCCCC1	aSyn UTR act -170
O=C(CN1C(=O)NC2(CCCCCC2)C1=O)c1ccc2c(c1)OCCO2	aSyn UTR act -154
COc1cccc(C(=O)Nc2cccc(-c3ccc(N4CCOCC4)nn3)c2)c1	aSyn UTR act -72
COc1ccc(N2C(=O)c3ccccc3NC2(C)C)cc1	aSyn UTR act -69.3
CC(/C=N/NC(=O)Cc1cccn1C)=C\c1ccccc1	aSyn UTR act -118
C=CCOc1ccc2c(OC)c3ccoc3nc2c1OC	aSyn UTR act -81
C/C(N)=C(/C#N)C(=O)CSc1nc2ccc(C)cc2[nH]1	aSyn UTR act -183
COc1cc(/C=N/NC(=O)CC2(C)OCCCO2)ccc1OCc1ccc(Cl)cc1Cl	aSyn UTR act -69.8
COc1ccccc1C(=O)CSc1ccccn1	aSyn UTR act -95
CNC(=O)c1ccsc1NC(=O)c1ccc2c(c1)CCCC2	aSyn UTR act -214.0
COc1ccc(/C=C2\C(=O)NCC(=O)N2Cc2ccccc2)cc1	aSyn UTR act -62
O=C(Nc1nc2c(s1)COc1ccccc1-2)c1cccs1	aSyn UTR act -104
COC(=O)c1ccc(N/C=C\C(=O)c2ccc3c(c2)OCO3)cc1	aSyn UTR act -133.3
CCC(C)Nc1nc(N)c([N+](=O)[O-])c(NCc2ccccc2)n1 (stereo not given)	none
O=C(Nc1nc(-c2ccccc2)cs1)c1cccs1	aSyn UTR act -144
COc1ccc(NC(=O)C/C(C)=N/NC(=O)c2cccs2)c([N+](=O)[O-])c1	aSyn UTR act -111
Cc1ccccc1NC(=O)c1cccc2nccnc12	aSyn UTR act -74
Cc1ccc(C(=O)Nc2ccc(SC(F)F)cc2)s1	aSyn UTR act -161
Cc1cc(N2CCCCC2)nc(SCC(=O)c2ccccc2)n1	aSyn UTR act -119
Cc1ccsc1/C=N/Nc1ccc(C(=O)O)cc1	none
CC1=NN(c2ccccc2)C(=O)C1N=Nc1cccc(O)c1 (stereo not given)	aSyn UTR act -137.6
Cc1cccc(-n2ncc3c(NC4CCCCC4)ncnc32)c1	aSyn UTR act -90
O=C(c1cc2ccccc2oc1=O)N(Cc1cccs1)C1CCS(=O)(=O)C1 (stereo not given)	aSyn UTR act -104.1
